Consider five molecules from PubChem BioAssay.

Each structure is given as a SMILES string. “And” between values parts separate entries of the source, which are not always exact repeats. Identical values can stand only once. Records with an inconclusive call do not appear. The source made the active and inactive calls.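 The calls were made as follows, unless noted: active = efflux inhibition above 0.42, the validation set average plus 4 SD; inconclusive = no clear call, values can overlap the other calls; inactive = the rest.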

Experiment [1] in a line: yeast TOR pathway RPL19A-GFP modulators, primary screen, cell-based, S. cerevisiae, multiplex flow cytometry (AID 1862; in the data active = percent of DMSO control GFP below about 86%;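 also: lower values mimic rapamycin by blocking the RPL19A rise seen in DMSO cells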). The conditions noted are these: S. cerevisiae RPL19A-GFP strain, flow cytometry fluorescence, 3 h; at 10 µM; stronger effect = lower value. On the technique in general: A flow cytometer gives signals particle by particle.
Experiment [2] in a line: modulators of MEP2-GFP levels in yeast, primary screen, S. cerevisiae, multiplex flow cytometry (AID 1867;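 active = GFP response, as percent of the DMSO control, above the screen-wide mean plus 3 SD, about 139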;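 also: median GFP channel fluorescence of barcode-gated MEP2-GFP cells measured by flow cytometry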). The conditions noted are these: S. cerevisiae MEP2-GFP strain, 3 h, at 10 µM, stronger effect = higher value, 100% means same as DMSO wells.
Experiment [3] is described as follows: modulators of CIT2-GFP expression in yeast, primary screen, S. cerevisiae, GFP fusion, multiplex flow cytometry (AID 1870;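 active = percent response above a set limit, the screen-wide mean plus 3 SD, cut at about 130% in these data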;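 also: barcoded CIT2-GFP strain pooled with four other GFP strains with rapamycin as positive control; median GFP fluorescence per well over plate mean of DMSO wells so 100% = DMSO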). The conditions noted are these: 3 h, at 10 µM, stronger effect = higher value.
Experiment [4] is described as follows: modulators of LAP4-GFP expression in yeast, primary screen, S. cerevisiae, multiplex flow cytometry (AID 1873;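 active = GFP signal, as percent of the solvent control, above the screen mean plus 3 SD, about 149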). Particulars: 3 h, at 10 µM, stronger effect = higher value.
Experiment [5] in a line: modulators of AGP1-GFP expression in yeast TOR pathway, primary screen, cell-based, multiplex flow cytometry, S. cerevisiae (AID 1887;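 active = GFP signal above the screen-wide mean plus 3 SD, that is over about 124.5% of the solvent control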;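 also: AGP1-GFP fusion strain of S. cerevisiae within a five-strain barcoded multiplex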). The conditions noted are these: 3 h, at 10 µM, stronger effect = higher value.
The nature of experiment [6]: inhibitors of CD8+ T cell-vesicle binding, pilot screen, LFA-1/ICAM-1 modulator project, MLPCN validation set, flow cytometry (AID 2523;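 active = response below a set limit, under 55% cells CD8-positive and vesicle-bound, and CD8 cells' 90th-percentile brightness under 279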;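 as to vesicle binding response: mean PE anti-B7-1 fluorescence of CD8+ cells relative to row control; 100% = QL9-loaded vesicles with DMSO vehicle in the same plate row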). The conditions noted are these: 2C mouse CD8+ T cells, at 7 µM, stronger effect = lower value; double positive events: measured here: CD8+/vesicle+ event percentage.
The target of experiment [7] is Integrin beta-1 (Homo sapiens) + Integrin alpha-4 (Homo sapiens) (UniProt P13612+P05556). Kind of experiment: inhibition of HUTS-21 binding to VLA-4, pilot screen, VLA-4 allosteric modulator project, U937 cells, HUTS-21 mAb, flow cytometry, validation set (AID 2674;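 active = inhibition above 50%, about 3 SD of the validation set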;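 also: antibody binding induced by the VLA-4 ligand LDV present at three times its Kd; 0% = LDV ligand with antibody and no compound and 100% = antibody without LDV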). Particulars: HUTS-21 LIBS mAb binding, at 6.7 µM, stronger effect = higher value, binding induced by LDV ligand.

Experiment [8] is described as follows: superoxide lowering in aged yeast cells, pilot screen, validation compound set (AID 2706;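 active = superoxide response below 65% of plate, a cut near 3 SD across the whole screen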;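 also: yeast exposed to compound for one week at 30 degrees C before staining; 100% = mean of all compound wells on the same plate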). The conditions noted are these: S. cerevisiae aging, superoxide DHE fluorescence; at 10 µM; stronger effect = lower value.
For experiment [9], the target named is Beta-adrenergic receptor kinase 1 (Homo sapiens) (UniProt P25098). As to the kind of experiment: GRK2 binders displacing RNA aptamer, biochemical, validation, human GRK2, bead flow cytometry (AID 488806;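 active = aptamer binding inhibition above 30%, about 3 SD of noise from non-fluorescent compounds; inactive = inhibition at or below 30%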). Particulars: bead-bound GRK2, FAM-aptamer displacement, at 10 µM, stronger effect = higher value.
Experiment [10] concerns the target Beta-2 adrenergic receptor (Homo sapiens) (UniProt P07550). Kind of experiment: beta2AR agonists driving receptor internalization, pilot screen, cell-based, FAP fluorogen, flow cytometry, validation set (AID 504459;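 active = percent response above 42, roughly 3 SD of non-fluorescent test compounds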;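 also: agonist-driven loss of surface beta2AR via internalization measured by FAP dye flow cytometry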). Particulars: Am2.2-beta2AR cells, FAP surface receptor flow cytometry; at 10 µM; stronger effect = higher value.
Experiment [11] addresses AP-2 complex subunit beta (Homo sapiens) (UniProt P63010). Kind of experiment: inhibitors of arrestin peptide binding to AP2, pilot screen, biochemical, validation set, GST-AP2 beads, flow cytometry (AID 504541;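 active = inhibition above 54%, about 3 SD of non-fluorescent compounds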;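 also: AP2 carries R879A mutation and is captured from E. coli lysate; bead-bound FITC arrestin peptide fluorescence measuring arrestin peptide binding to AP2; 0% = DMSO wells and 100% = excess unlabeled arrestin peptide control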). The conditions noted are these: FITC arrestin peptide, at 10 µM, stronger effect = higher value, AP2 beta2 appendage fragment, R879A mutant.
Experiment [12] is described as follows: yeast V-ATPase proton transport modulators, S. cerevisiae, pHLuorin, HTS validation (AID 504600; in the data active = response above about 15%;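 also: plate controls were DMSO for no effect and reference compound for full effect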). The conditions noted are these: S. cerevisiae pHLuorin cytosolic pH, at 10 µM, stronger effect = higher value.
Experiment [13] has as its system anti-desmoglein-3 scFv antibody binding to human DSG3. Kind of experiment: inhibitors of anti-DSG3 scFv binding to DSG3, pilot screen, biochemical, validation compound set, bead-based, flow cytometry (AID 588368;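 active = binding below the plate cutoff, the plate median minus 3 SD, with a reading above zero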;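 also: signal is the median channel fluorescence of bead-bound GFP antibody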). Particulars: Protein G beads, DSG3-Fc, scFv-GFP binding, at 10 µM, stronger effect = lower value.
Experiment [14] in a line: inhibitors of fungal efflux pumps CDR1, CDR2, MDR1, pilot screen, validation compound set, multiplex, phenotypic (AID 588506).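 Also: Nile Red retained in cells so higher fluorescence means more efflux inhibition; 0 = negative control wells and 1 = enniatin B 25 µM full block.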 The conditions noted are these: S. cerevisiae pump-expressing triplex, Nile Red efflux flow cytometry; at 10 µM; stronger effect = higher value; the pumps come from Candida albicans.
The target of experiment [15] is ATP-binding cassette sub-family B member 6 (Homo sapiens) (UniProt Q9NP58). Kind of experiment: ABCB6 transporter inhibitors, pilot screen, K562-ABCB6 cells, flow cytometry, validation set (AID 588550;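 active = inhibition above the screen-wide mean plus 3 SD, about 51%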;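 also: 0% = DMSO wells and 100% = benzethonium chloride 70 µM positive control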). The conditions noted are these: K562-ABCB6 porphyrin accumulation, 1 h, at 10 µM, stronger effect = higher value.
A short description of experiment [16]: promoters of myeloid differentiation in arrested cells, primary screen, cell-based, GFP/MAC1 double positive, flow cytometry, validation set (AID 588685;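 active = differentiation response of at least 50%, scaled between solvent and reference control, from cells with both markers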;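 also: compound exposure lasts four days before antibody staining and flow analysis; 0% = DMSO wells and 100% = 5 µM fulvestrant positive control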). Particulars: ER-HoxA9 marrow cells, stronger effect = higher value, normalized: vehicle 0, fulvestrant 100.

ATP-binding cassette sub-family B member 6 (Homo sapiens), sequence (Q9NP58 whole entry, looked up): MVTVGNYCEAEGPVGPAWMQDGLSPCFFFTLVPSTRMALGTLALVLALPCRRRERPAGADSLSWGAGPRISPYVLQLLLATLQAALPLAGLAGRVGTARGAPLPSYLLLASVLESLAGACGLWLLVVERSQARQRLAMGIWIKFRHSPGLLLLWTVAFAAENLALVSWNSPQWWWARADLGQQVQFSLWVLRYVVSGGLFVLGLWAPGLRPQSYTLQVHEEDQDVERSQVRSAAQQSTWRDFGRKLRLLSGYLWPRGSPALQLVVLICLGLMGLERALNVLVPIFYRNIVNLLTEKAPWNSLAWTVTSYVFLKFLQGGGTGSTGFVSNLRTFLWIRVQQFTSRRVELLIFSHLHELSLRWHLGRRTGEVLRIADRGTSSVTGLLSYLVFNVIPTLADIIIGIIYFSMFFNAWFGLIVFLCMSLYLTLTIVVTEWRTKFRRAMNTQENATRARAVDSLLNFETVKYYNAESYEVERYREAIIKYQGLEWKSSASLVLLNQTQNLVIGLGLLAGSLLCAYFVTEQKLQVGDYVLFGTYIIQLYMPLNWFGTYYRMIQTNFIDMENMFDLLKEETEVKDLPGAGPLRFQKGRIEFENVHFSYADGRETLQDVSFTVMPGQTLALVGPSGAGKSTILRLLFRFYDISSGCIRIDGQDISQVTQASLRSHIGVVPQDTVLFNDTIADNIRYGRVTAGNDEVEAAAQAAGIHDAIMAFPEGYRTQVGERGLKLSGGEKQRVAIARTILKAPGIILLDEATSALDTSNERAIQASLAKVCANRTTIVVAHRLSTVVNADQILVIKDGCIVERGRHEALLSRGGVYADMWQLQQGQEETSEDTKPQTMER
Beta-adrenergic receptor kinase 1 (Homo sapiens), sequence (P25098 whole entry, looked up): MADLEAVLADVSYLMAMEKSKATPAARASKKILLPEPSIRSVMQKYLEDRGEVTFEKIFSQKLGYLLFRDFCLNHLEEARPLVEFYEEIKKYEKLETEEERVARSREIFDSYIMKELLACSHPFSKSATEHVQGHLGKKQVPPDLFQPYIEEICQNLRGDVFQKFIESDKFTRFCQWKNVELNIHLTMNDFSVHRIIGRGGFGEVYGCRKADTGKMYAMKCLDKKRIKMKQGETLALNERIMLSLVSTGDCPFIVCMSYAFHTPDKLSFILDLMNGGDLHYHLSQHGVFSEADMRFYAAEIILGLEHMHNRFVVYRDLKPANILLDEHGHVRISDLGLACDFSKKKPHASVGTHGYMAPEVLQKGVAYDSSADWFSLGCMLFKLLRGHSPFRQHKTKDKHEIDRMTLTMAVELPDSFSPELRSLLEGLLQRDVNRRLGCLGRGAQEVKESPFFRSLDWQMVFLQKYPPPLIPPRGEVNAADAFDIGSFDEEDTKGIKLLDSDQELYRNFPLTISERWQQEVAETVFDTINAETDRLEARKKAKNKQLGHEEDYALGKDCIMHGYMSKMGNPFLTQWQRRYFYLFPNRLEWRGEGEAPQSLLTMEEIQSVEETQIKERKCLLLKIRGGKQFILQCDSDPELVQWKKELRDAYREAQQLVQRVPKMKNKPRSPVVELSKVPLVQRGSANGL
Beta-2 adrenergic receptor (Homo sapiens), sequence (P07550 whole entry, looked up): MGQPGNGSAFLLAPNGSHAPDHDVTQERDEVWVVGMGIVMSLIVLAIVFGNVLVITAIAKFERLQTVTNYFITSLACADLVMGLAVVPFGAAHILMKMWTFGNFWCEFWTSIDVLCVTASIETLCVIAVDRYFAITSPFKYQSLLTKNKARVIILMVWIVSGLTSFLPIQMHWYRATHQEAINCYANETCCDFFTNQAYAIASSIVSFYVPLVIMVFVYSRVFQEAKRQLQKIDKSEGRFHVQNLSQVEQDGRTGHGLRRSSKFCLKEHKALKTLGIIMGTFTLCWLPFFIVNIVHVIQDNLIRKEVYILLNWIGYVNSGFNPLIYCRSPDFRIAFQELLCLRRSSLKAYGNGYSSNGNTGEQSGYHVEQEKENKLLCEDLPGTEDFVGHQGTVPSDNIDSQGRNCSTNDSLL
AP-2 complex subunit beta (Homo sapiens), sequence (P63010 whole entry, looked up, the tested form may be a part, one chain of several): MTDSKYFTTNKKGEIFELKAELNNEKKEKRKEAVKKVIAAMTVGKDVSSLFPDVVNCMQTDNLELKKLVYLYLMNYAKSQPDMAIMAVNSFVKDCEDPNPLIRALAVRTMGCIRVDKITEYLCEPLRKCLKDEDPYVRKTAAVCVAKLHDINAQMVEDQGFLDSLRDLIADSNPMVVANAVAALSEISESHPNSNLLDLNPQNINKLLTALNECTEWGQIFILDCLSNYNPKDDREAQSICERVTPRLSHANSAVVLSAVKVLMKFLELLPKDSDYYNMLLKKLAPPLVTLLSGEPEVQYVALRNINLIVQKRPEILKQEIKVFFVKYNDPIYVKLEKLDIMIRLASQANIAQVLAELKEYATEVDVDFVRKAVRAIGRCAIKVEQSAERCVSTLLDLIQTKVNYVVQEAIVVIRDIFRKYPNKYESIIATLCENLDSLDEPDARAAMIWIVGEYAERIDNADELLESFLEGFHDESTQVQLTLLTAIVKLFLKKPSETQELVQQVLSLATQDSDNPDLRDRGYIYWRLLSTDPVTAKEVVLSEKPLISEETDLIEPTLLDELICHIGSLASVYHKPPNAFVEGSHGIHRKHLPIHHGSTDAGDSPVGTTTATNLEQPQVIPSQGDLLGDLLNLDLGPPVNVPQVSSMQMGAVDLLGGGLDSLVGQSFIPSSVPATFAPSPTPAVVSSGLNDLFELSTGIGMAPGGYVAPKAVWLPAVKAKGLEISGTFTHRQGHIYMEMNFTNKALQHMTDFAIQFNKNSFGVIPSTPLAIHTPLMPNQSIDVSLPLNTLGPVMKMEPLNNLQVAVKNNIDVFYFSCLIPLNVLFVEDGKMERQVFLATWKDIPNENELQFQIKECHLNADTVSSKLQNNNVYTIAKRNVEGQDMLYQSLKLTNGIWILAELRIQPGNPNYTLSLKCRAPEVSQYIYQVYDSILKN
Integrin beta-1 (Homo sapiens) + Integrin alpha-4 (Homo sapiens), sequence (P05556 whole entry, looked up): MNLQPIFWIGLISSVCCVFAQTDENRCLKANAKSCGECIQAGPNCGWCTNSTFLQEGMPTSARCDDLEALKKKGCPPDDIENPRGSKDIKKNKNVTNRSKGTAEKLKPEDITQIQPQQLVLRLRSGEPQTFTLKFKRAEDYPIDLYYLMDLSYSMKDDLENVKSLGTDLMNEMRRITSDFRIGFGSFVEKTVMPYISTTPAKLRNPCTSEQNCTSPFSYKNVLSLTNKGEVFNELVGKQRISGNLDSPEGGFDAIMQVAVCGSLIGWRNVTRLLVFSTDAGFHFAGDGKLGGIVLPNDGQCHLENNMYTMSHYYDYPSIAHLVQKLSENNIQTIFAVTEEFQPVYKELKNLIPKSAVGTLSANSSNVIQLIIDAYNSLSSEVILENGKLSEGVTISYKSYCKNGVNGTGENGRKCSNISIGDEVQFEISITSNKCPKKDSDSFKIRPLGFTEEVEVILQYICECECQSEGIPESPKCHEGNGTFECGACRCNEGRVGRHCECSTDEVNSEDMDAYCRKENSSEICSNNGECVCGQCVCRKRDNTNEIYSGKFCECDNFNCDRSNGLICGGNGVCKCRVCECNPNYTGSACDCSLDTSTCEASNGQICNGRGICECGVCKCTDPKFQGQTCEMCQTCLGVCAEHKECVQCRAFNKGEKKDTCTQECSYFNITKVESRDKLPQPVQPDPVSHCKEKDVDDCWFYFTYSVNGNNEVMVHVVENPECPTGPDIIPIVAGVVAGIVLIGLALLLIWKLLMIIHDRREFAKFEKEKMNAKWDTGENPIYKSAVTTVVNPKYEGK
Integrin beta-1 (Homo sapiens) + Integrin alpha-4 (Homo sapiens), sequence (P13612 whole entry, looked up): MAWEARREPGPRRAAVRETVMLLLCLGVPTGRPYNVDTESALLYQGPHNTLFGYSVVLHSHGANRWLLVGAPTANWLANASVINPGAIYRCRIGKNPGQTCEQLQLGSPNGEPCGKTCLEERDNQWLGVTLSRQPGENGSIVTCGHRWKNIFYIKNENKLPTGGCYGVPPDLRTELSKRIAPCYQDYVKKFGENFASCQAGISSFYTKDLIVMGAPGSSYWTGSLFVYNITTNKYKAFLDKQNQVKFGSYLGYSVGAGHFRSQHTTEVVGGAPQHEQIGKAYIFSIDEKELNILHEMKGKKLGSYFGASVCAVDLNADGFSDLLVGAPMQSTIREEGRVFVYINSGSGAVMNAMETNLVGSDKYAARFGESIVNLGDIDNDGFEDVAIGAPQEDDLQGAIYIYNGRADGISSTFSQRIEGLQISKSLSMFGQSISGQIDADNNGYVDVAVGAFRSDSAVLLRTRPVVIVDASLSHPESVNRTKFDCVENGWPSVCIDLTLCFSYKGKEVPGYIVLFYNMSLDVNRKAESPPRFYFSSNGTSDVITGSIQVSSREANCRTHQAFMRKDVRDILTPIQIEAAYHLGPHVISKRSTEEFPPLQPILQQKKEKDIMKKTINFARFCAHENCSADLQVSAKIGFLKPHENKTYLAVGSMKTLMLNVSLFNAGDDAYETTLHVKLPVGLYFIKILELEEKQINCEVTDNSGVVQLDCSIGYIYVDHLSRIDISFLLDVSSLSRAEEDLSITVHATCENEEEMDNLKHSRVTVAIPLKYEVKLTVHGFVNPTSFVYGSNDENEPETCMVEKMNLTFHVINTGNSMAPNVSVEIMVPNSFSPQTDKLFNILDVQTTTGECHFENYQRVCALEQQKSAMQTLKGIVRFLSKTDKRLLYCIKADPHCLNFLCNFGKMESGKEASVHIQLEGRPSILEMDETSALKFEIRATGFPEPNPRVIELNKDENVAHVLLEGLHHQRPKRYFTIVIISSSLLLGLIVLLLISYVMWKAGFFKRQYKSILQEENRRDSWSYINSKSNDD

For orientation: inhibition means the change of the read-out against control, counted positive when it falls. As for `CSc1ccc(CN2CCN(CCC(C)C)C(CCO)C2)cc1` (stereo not given), the percent of DMSO control GFP in experiment [1] is 101% (inactive). Moreover, the GFP response vs DMSO in experiment [2] was 106% (inactive); in experiment [4] it was 117% (inactive). In addition, in experiment [3], the percent response of DMSO control is 109% (inactive). Besides, the GFP response, % of DMSO in [5] was 131% (active). The double positive events in experiment [6] stood at 61.2%. Also, the vesicle binding response in experiment [6] is 199% (inactive). The inhibition is 4.84% (inactive) in experiment [7], -9.19% (inactive) in experiment [11] and 0% (inactive) in experiment [15]. Besides, the superoxide response (% of plate) in experiment [8] is 91.4% (inactive). The aptamer binding inhibition in [9] is -1% (inactive). Further, the response in [10] was -11.6% (inactive); in experiment [12], 2.63% (inactive). In experiment [13], the binding (% of control) is 102% (inactive). Also, in [14], the efflux inhibition (fraction of control) was -0.09 (inactive). In addition, in [16], the differentiation response was -5.97% (inactive).
Regarding `CCOC(=O)C(NC(C)=O)C(O)c1ccc([N+](=O)[O-])cc1` (stereo not given), in experiment [1], the percent of DMSO control GFP is 99.5% (inactive). The GFP response vs DMSO in [2] is 105% (inactive); in experiment [4], 124% (inactive). The percent response of DMSO control in [3] was 85.3% (inactive). Further, in [5], the GFP response, % of DMSO was 99.2% (inactive). Besides, in experiment [6], the double positive events turned out to be 57.3%. Further, the vesicle binding response in [6] was 211% (inactive). For the same molecule, the results for the inhibition in experiment [7], in experiment [11] and in experiment [15] were -3.16% (inactive), -1.65% (inactive) and 6% (inactive), respectively. Also, in experiment [8], the superoxide response (% of plate) was 103% (inactive). Further, the aptamer binding inhibition in [9] is 0% (inactive). The response in experiment [10] was 4.84% (inactive); in [12], -1.89% (inactive). Besides, the binding (% of control) in experiment [13] was 99.7% (inactive). In addition, the efflux inhibition (fraction of control) in experiment [14] is -0.21 (inactive). Moreover, the differentiation response in experiment [16] is 32.8% (inactive).
As for `Cc1ccc2nc(C)c3c(c2c1)OC(C(C)(Cl)Br)C3` (stereo not given), in [1], the percent of DMSO control GFP was 102% (inactive). The GFP response vs DMSO is 102% (inactive) in experiment [2] and 105% (inactive) in [4]. Further, in experiment [3], the percent response of DMSO control was 111% (inactive). The GFP response, % of DMSO in [5] is 105% (inactive). For the same molecule, the double positive events in experiment [6] came to 73%. Further, the vesicle binding response in [6] was 278% (inactive). Besides, the inhibition was 6.4% (inactive) in experiment [7], -1.65% (inactive) in experiment [11] and 1% (inactive) in experiment [15]. The superoxide response (% of plate) in experiment [8] is 94.8% (inactive). In addition, the aptamer binding inhibition in [9] was 5% (inactive). Besides, the response in experiment [10] is 23.5% (inactive); in [12], 6.53% (inactive). Also, the binding (% of control) in experiment [13] is 98.4% (inactive). Besides, the efflux inhibition (fraction of control) in [14] is 0.08 (inactive). Also, in experiment [16], the differentiation response was 15.2% (inactive).
On to `CN1[C@@H]2CC(OC(=O)[C@H](CO)c3ccccc3)C[C@H]1[C@@H]1O[C@@H]12` (stereo not given in full), for which, in [1], the percent of DMSO control GFP was 107% (inactive) and 99.1% (inactive). Also, the GFP response vs DMSO in experiment [2] is 101% (inactive) and 115% (inactive); in experiment [4], 109% (inactive) and 117% (inactive). For the same molecule, the percent response of DMSO control in experiment [3] is 109% (inactive) and 93.9% (inactive). Further, the GFP response, % of DMSO in experiment [5] is 114% (inactive) and 103% (inactive). In [6], the double positive events was 62.9% and 62.1%. The vesicle binding response in experiment [6] is 177% (inactive) and 215% (inactive). The inhibition is 0.25% (inactive) and 6.4% (inactive) in experiment [7]; 14.7% (inactive) and 37.8% (inactive) in [11]; -10% (inactive) and 4% (inactive) in experiment [15]. In experiment [8], the superoxide response (% of plate) was 99.8% (inactive) and 101% (inactive). Besides, the aptamer binding inhibition in experiment [9] is -1% (inactive) and 3% (inactive). In addition, the response in experiment [10] is -2.34% (inactive) and -12.4% (inactive); in experiment [12], -8.23% (inactive) and -3.95% (inactive). The binding (% of control) in experiment [13] is 101% (inactive) and 98.7% (inactive). For the same molecule, the efflux inhibition (fraction of control) in experiment [14] is -0.26 (inactive) and -0.1 (inactive). Besides, in experiment [16], the differentiation response was -3.11% (inactive) and -2.4% (inactive).
For the molecule `Fc1ccc(-c2cc(-c3ccccc3)nc(-n3cccn3)n2)cc1`, the percent of DMSO control GFP in [1] is 96.5% (inactive). The GFP response vs DMSO in [2] was 106% (inactive); in [4], 97.2% (inactive). Besides, the percent response of DMSO control in experiment [3] was 99.3% (inactive). Also, the GFP response, % of DMSO in [5] was 75.4% (inactive). This molecule also came in with a double positive events in experiment [6] of 57.7%. The vesicle binding response in experiment [6] is 11.1% (inactive). Also, the inhibition is 6.85% (inactive) in experiment [7], 34.7% (inactive) in experiment [11] and 2% (inactive) in experiment [15]. Besides, the superoxide response (% of plate) in experiment [8] is 92% (inactive). In addition, the aptamer binding inhibition in experiment [9] was 4% (inactive). Moreover, the response in experiment [10] was 8.42% (inactive); in [12], 0.43% (inactive). Also, the binding (% of control) in [13] is 102% (inactive). Moreover, the efflux inhibition (fraction of control) in [14] is 0.3 (inactive). Further, the differentiation response in experiment [16] was 20.9% (inactive).
